Test results published in ChEMBL document CHEMBL1157539, “Thousands of chemical starting points for antimalarial lead identification” (Nature, 2010).

Tests used:
Type in all cases: functional
Plasmodium falciparum [1] = experiment: GSK_TCMDC: Inhibition of Plasmodium falciparum 3D7 in whole red blood cells, using parasite LDH activity as an index of growth. Test compounds present at 2uM
Plasmodium falciparum [2] = experiment: GSK_TCMDC: Inhibition of Plasmodium falciparum Dd2 in whole red blood cells, using parasite LDH activity as an index of growth. Test compounds present at 2uM
HepG2 = experiment: GSK_TCMDC: Percent inhibition of human HepG2 cell line. Test compounds present at 10uM.

SMILES	Inhibition (Plasmodium falciparum [1]) [%]	Inhibition (Plasmodium falciparum [2]) [%]	Inhibition (HepG2) [%]
CC1CCCCN1Cc1cccc(-c2c[nH]c3nc(NC4CCCC4)ncc23)c1.O=C(O)C(F)(F)F (configuration not stated)	93	14	0
Cc1cc(=O)c2cc(Oc3ccc(OC(F)(F)F)cc3)ccc2[nH]1	86	71	20
CCOc1ccc2c(=NN=Cc3cc(OC)c(OC)c(OC)c3)cc(C)[nH]c2c1	100	99	18
Cc1nnc2c(NC(=O)NC3CCCC3)cc3ccc(-c4cccc(CN5CCN(C)CC5)c4)cc3n12	91	68	54
COc1ccc2ncc(Cl)c(CCN3CC[C@@H](CNCc4cc5c(cn4)OCS5)C3)c2n1.Cl	99	31	22
COc1ccc(NC(=O)c2ccc(-c3nc(-c4ccccc4)cs3)cc2)cc1N1CCN(C)CC1.O=C(O)C(=O)O	93	13	17
Cc1ccc(Oc2ncccc2C(=O)Nc2cccc3cccnc23)c(C)c1	99	76	0
Nc1cccc(CNCc2cccc(-c3cccc(-c4nc5cc(C(F)(F)F)ccc5[nH]4)c3)c2)c1.O=C(O)C(F)(F)F	100	96	8
CNC(=O)c1cnc(Nc2ccc(OCC(O)CN(C)C)cc2)nc1Nc1cccc(OC(C)C)c1.O=C(O)C(F)(F)F (configuration not stated)	100	100	21
Nc1nc2c(cnn2CCCCCCCP(=O)(O)O)c(=O)[nH]1	94	91	0
Cc1cc(Nc2nc(NCc3cccnc3)nc3ccccc23)n[nH]1	100	33	11
Oc1ccc(CCNc2nc(NCc3ccccc3-c3ccc(C(F)(F)F)cc3)nc(N3CCNCC3)n2)cc1	97	53	17
CCc1nc(N)nc(N)c1-c1ccc(C(C)(C)C)cc1	94	0	27
N#Cc1ccccc1Sc1ccccc1C(=O)Nc1ccc2ccccc2n1	92	85	0
O=C(NCC1CC1)C1CCN(C(c2ccccc2)c2ccc(Cl)c(Cl)c2)CC1 (configuration not stated)	97	96	7
CNc1ccc(CNCc2ccc(-c3ccc(-c4nc5cc(C(F)(F)F)ccc5[nH]4)s3)cc2)cc1.O=C(O)C(F)(F)F	100	97	44
Cc1cc(Nc2cccc(C(F)(F)F)c2)nc(N)n1	98	24	5
Cc1cc(Cl)ccc1NC(=O)NCCCCCN1CCC(c2c[nH]c3ccccc23)CC1	91	8	59
Cc1cccc(-c2cccc3c(NC(=O)N4CCc5cc6nccc(N7CCN8CCC[C@H]8C7)c6cc54)cccc23)n1.Cl	94	68	14
CCc1ccc(C2CCN(CCCCNC(=O)c3ccc(NC(=O)c4ccc(Cl)cc4)cc3)CC2)c(OCCO)c1	98	100	94

SMILES	Inhibition (Plasmodium falciparum [1]) [%]	Inhibition (Plasmodium falciparum [2]) [%]	Inhibition (HepG2) [%]
Oc1ccc2[nH]cc(C3CCN(CCCNCc4ccc(-c5ccccc5)cc4)CC3)c2c1	100	0	22
COc1ccc(CC(=O)NC(CCN2CCC3(CC2)CN(S(C)(=O)=O)c2ccccc23)c2ccc(Cl)c(Cl)c2)cc1OC (configuration not stated)	92	77	10
c1cc(-c2nc3ccccc3[nH]2)nc(-c2nc3ccccc3[nH]2)c1	87	24	7
CCN(CC)CCN(Cc1ccc(-c2ccc(C(F)(F)F)cc2)cc1)C(=O)Cn1cc(Cc2cnn(C)c2)c(=O)n2nc(-c3ccccc3)cc12.O=C(O)C(O)C(O)C(=O)O	100	74	18
O=C(O)C(F)(F)F.c1cc(CN2CCc3ccccc3CC2)cc(-c2c[nH]c3nc(NC4CCCC4)ncc23)c1	99	49	31
COc1ccc2nccc([C@@H](O)CN3CCC(NCc4cc5ccccn5n4)CC3)c2c1.O=C(O)C(=O)O	99	18	7
O=C(Nc1cccc(C(F)(F)F)c1)Nc1ccc(Cl)c(Cl)c1	100	100	5
CCOc1ccc(C(C)NC(=O)Nc2ccccc2)cc1OCC (configuration not stated)	96	95	14
COc1ccc2cc(C(=O)NC3CCC(CCN4CCc5cc(C#N)ccc5C4)CC3)[nH]c2c1.Cl (configuration not stated)	88	0	9
c1csc(-c2nc(N3CCCCC3)ncc2-c2ccsc2)n1	89	72	0
CCN(CCCN1CCCCC1)c1cc(C)nc(Nc2ccc(F)c(C(F)(F)F)c2)n1.O=C(O)C(F)(F)F	100	93	32
Fc1ccc2[nH]c(-c3ccc(-c4ccc(CN5CCC(CCN6CCCCC6)CC5)cc4)cc3)nc2c1.O=C(O)C(F)(F)F	100	100	98
Cc1ccccc1C1CCN(C2CCC(NC(=O)C3=Cc4ccccc4OC3)CC2)CC1 (configuration not stated)	91	15	26
CCC(C)(C)c1ccc(OCC(O)CN2CCCCC2)c(C(C)(C)CC)c1 (configuration not stated)	91	26	14
Cc1cc(C2CCN(CCCCNC(=O)c3ccc(NC(=O)c4ccc(Cl)cc4)cc3)CC2)c(C)cc1OCCN(C)C	100	77	18
O=C(O)C(F)(F)F.O=C(c1cccs1)N(Cc1cccc(-c2ccc(CNCCc3ccccc3)cc2)c1)C1CCN(Cc2ccccc2)CC1	95	76	3
CC1(C)CCCN(C(=O)c2cccc(-n3nc(-c4ccc(Cl)cc4)cc3N)c2)C1	100	98	13
CN(C(=O)Cc1ccc(Cl)c(Cl)c1)C1CCN(CCCCCNC(=O)/C=C/c2ccc(Cl)c(Cl)c2)CC1	84	13	87
CCCc1c(C(=O)Nc2ccc3c(c2)CCN(C2CCC2)CC3)cnn1-c1ccc(Cl)cc1.O=C(O)C(F)(F)F	92	12	64
O=C(Nc1ccc(-c2oc(C(=O)NCCc3cccc(Cl)c3)cc2-c2ccncc2)cc1)Nc1cccc(Cl)c1.O=C(O)C(F)(F)F	99	84	13

SMILES	Inhibition (Plasmodium falciparum [1]) [%]	Inhibition (Plasmodium falciparum [2]) [%]	Inhibition (HepG2) [%]
COc1ccc2nccc([C@@H](O)CN3CCC(NCc4ccc5cccc(O)c5n4)CC3)c2c1.O=C(O)C(=O)O	93	40	10
CCC[C@@H]([C@@H](CC1CCCCC1)C(=O)N[C@H](C(=O)Nc1ccccn1)[C@H](C)CC)N(O)C=O	96	87	24
Cc1cccc2[nH]cc(C3CCN(CCC4CCN(C(=O)/C=C/c5ccc(Cl)c(Cl)c5)CC4)CC3)c12	91	8	13
COc1ccc2nccc([C@@H](O)CN3CCC(NC(=O)C(c4cc5ccccc5o4)N4CCN(c5ccc(F)cc5)CC4)CC3)c2c1 (some centres not stated)	100	98	15
Cc1cccc2nc(-c3ccc(-c4cccc(NC(=O)C(C)CN(C)C)c4)s3)[nH]c12 (configuration not stated)	92	69	12
Cc1ccc(O)c(C(=O)c2cc(C(=O)Nc3ccccc3C)c(=O)n(-c3ccccc3C)c2)c1	98	81	0
COc1ccc2ncc(F)c(CCN3CCC(NCc4cc(C)c5c(c4)OCCO5)CC3)c2n1.Cl	100	67	20
Cc1cc(N2CC=CCC2)nc(NC(=N)Nc2ccc(Cl)cc2)n1	100	78	0
CCCCOC(=O)C1=C(C)NC2=C(C(=O)CC(c3ccc(OC)c(OC)c3)C2)C1c1ccc(O)cc1 (configuration not stated)	90	75	0
CC(C)Nc1cc(C(=O)N[C@@H](Cc2ccccc2)[C@H](O)CNC2CCOCC2)c(F)c(N2CCCCS2(=O)=O)c1.O=CO	98	98	2
Cc1cn(CC(=O)Nc2cccc(-c3cccc(-c4nc5cccc(C)c5[nH]4)c3)c2)c(=O)[nH]c1=O	100	100	2
COC(=O)c1ccc2c(c1)nc(Nc1cccc(F)c1)n2CC(O)c1ccccn1 (configuration not stated)	99	96	0
CC(Cc1ccc(C(=O)OCCOC(=O)c2ccc(CC(C)NCC(O)c3cccc(C(F)(F)F)c3)cc2)cc1)NCC(O)c1cccc(C(F)(F)F)c1 (configuration not stated)	98	86	10
CCN(C)c1cc(C(=O)N[C@@H](Cc2ccccc2)[C@H](O)CNC(C)(C)c2cccc(OC)c2)cc(N2CCCC2=O)c1	100	81	0
CC(CN(C)C)C(=O)Nc1cccc(-c2ccc(-c3nc4ccccc4[nH]3)s2)c1 (configuration not stated)	100	47	13
COc1ccccc1-c1cccc(-c2cccc(NC(=O)c3ccc([N+](=O)[O-])o3)c2)n1	97	59	78
Cc1ccc(C(=O)Nc2ccc(F)cc2)cc1-c1nc(NC2CC(C)(C)NC(C)(C)C2)nc2c1ccc(=O)n2-c1c(F)cccc1F	89	96	16
O=C(Nc1ccc(C(F)(F)F)cc1)c1ccc(NCCCN2CCCCCC2)c([N+](=O)[O-])c1	100	98	42
O=C(NCCCCCN1CCC(c2c[nH]c3ccccc23)CC1)Nc1ccc(Br)cc1	91	0	24
